Screening results from PubChem BioAssay.
gsp agonist: qHTS for Agonist of gsp, the Etiologic Mutation Responsible for Fibrous Dysplasia/McCune-Albright Syndrome: qHTS. gsp mutant cells, cAMP HTRF, 30 min. Potency, µM (top dose mostly 76.9 µM), for the others: top-dose activation (cAMP increase), actives largely listed as activators. actives 0.13% (n = 340,000). AID 624287, 2012; active means well fitted activation curve with a large enough effect; inconclusive means small, poorly fitted or top-dose-only effect, or another doubt; inactive means no such curve, though single readings can be large or run the other way; cell line not stated here;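 further: phosphodiesterase inhibitor Ro 20-1724 added with compounds to block cAMP breakdown; potency means the concentration at half of the fitted maximal effect; nearly all actives have a fitted effect of over 60% in size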
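Cells stably selected in G418 were plated at 2000/well, grown 16-24 hr, then given compounds in DMSO with the PDE inhibitor […] (300 uM solution added) for 30 min at 37C; cAMP was read by HTRF.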
IL-2 act: qHTS of IL-2 Activators. IL-2 activation reporter assay, cell-based qHTS; stimulated with anti-CD3/CD4/CD28 beads; in transgenic mouse T cells. activation, % (series mostly up to about 46 µM). actives 0.065% (n = 360,000); in the data active means activation above about 50%; inconclusive means mostly about 30% to 49%; further: 0% is about no effect
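EGFP and DsRed fluorescence is measured by plate cytometry in unstimulated transgenic mouse T cells exposed to compound for 60 minutes, then stimulated 18 hours at 37 degrees C with anti-CD3/anti-CD4 beads plus anti-CD28.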
gsp antag: qHTS for Antagonists of gsp, the Etiologic Mutation Responsible for Fibrous Dysplasia/McCune-Albright Syndrome: qHTS | gsp-mutant cells, cAMP HTRF, 30 min | Potency, µM (titrated, usually from 76.9 µM), for inactives: at the top dose activity change, negative = inhibition, most hits filed as inhibitors | actives 0.4% (n = 340,000) | AID 624288, 2012; calls by dose curve; cell line not stated here;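 further: intracellular cAMP measured with PDE inhibitor Ro 20-1724 present during compound exposure; potency means the concentration at half of the fitted maximal effect; on the % scale 0 is the no-effect control and ±100 the full control effect; nearly all actives have a fitted effect of over 65% in size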
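Measurement of cellular cAMP by homogeneous time-resolved fluorescence following a 30 min compound exposure at 37C. The PDE inhibitor […] was present throughout; the assay buffer was DPBS with 0.05% BSA and 0.005% Tween 20.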
mIDH1 inhibitor: qHTS for Inhibitors of mutant isocitrate dehydrogenase 1 (IDH1): qHTS. IDH1-R132H enzyme, NADPH consumption, diaphorase/resazurin fluorescence. Potency, µM (highest dose often 76.6 µM), inactives show at the highest dose activity change, negative = inhibition, usual class: inhibitors. actives 0.093% (n = 390,000). AID 602179, 2012; further: potency means the concentration at half of the fitted maximal effect; on the % scale 0 is the no-effect control and ±100 the full control effect; nearly all actives have a fitted effect of over 65% in size
Target sequence (O75874 whole entry R132H, stated change not applied): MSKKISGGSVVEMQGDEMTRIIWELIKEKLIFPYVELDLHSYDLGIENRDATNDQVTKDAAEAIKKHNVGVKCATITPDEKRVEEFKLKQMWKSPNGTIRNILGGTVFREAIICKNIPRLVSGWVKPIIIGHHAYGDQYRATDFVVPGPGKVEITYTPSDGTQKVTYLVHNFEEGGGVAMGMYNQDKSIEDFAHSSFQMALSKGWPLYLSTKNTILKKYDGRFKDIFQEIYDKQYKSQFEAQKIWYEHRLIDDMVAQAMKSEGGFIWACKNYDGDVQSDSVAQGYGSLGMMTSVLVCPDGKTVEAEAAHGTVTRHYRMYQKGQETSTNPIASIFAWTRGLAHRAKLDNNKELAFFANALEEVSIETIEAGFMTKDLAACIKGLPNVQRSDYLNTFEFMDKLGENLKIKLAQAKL
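IDH1-R132H (0.5 ug/mL dispensed) in pH 7.5 Tris buffer was preincubated 30 min with compound, then given a substrate mix of 0.016 mM NADPH and 2 mM alpha-KG for 80 min at room temperature; remaining NADPH was read by diaphorase/resazurin fluorescence.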
BRCA1 expr up: qHTS Assay to Identify Small Molecule Activators of BRCA1 Expression; MCF7-BRCA1-FFLuc reporter, luminescence, 48 h; response scale: scaled: vehicle 0%, 10 µM genistein 100%; Potency, µM (highest dose often 46.1 µM), inactives show at the top dose activation, most hits filed as activators; actives 1.1% (n = 380,000); AID 624202, 2012; further: potency means the concentration at half of the fitted maximal effect; nearly all actives have a fitted effect of over 80% in size
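MCF7 cells carrying a BRCA1-firefly luciferase reporter (2000 cells/well, phenol-red free MEM) were attached for 2 h at 37 °C, then given compounds for 48 h. Luminescence was read 15 min after luciferase reagent; activity normalized to genistein (10 microM) and DMSO.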
The depositor's hits bear a star; ? = inconclusive; . = no result shown; [ ] = remark or other dose. In the library only some 1.5% were active in any assay of this set; here they are far more common. Unless noted, the call rests on the fitted dose curve; in most records, active means well fitted curve in the direction sought with a large enough effect; inconclusive means small, poorly fitted or top-dose-only effect, or another doubt; inactive means no such curve, though single readings can be large; an effect the other way counts as inactive or inconclusive.

SMILES	gsp agonist	IL-2 act	gsp antag	mIDH1 inhibitor	BRCA1 expr up
Cc1ccc(CNC(=O)COC(=O)c2ccccc2OCC(=O)Nc2ccc(Br)cc2)cc1	.	.	.	.	46%
COCCNC(=O)c1cn(C)c2ccc(S(=O)(=O)N3CCCC3)cc2c1=O	4%	4	50µM*	1%	-19%
Cc1nc(SCC(=O)NC2CC2)c2c(C)c(C)sc2n1	10%[15.4 µM]	-2	-4%	2%	11%
CC(C)NC(=O)COC(=O)c1ccccc1OCC(=O)Nc1ccc(Br)cc1	.	.	.	.	-18%
Cn1nnc2cc(C(=O)Nc3ccccc3)ccc21	-13%	-2	-2%	-2%	7.1µM*
Nc1n[nH]c(C2CC2)c1N=Nc1ccc(Cl)c(Cl)c1	-1%[15.4 µM]	-4	3%	3%	2%
Cc1ccc(NS(=O)(=O)N2CCCCC2)cc1	-71%	1	-11%	6%	-10%
CCc1ccc(-c2cnc3ccccc3n2)cc1NC(=O)CNC(=O)c1ccccc1	-5%	-2	-12%	6%	7.9µM*
COc1ccc(C(=O)CCC(=O)N2CCN(c3cccc(Cl)c3)CC2)cc1	?	-3	35µM*	2%	1%
CCc1ccc(CNC(=O)c2ccc(CS(=O)(=O)Cc3ccccc3C)o2)cc1	.	.	.	-6%	-24%
O=C(Nc1ccon1)c1cc2c(s1)CCCC2	3%	3	5%	3%	?
COc1ccc2c(c1)CCc1c(C(=O)N3CCCc4ccccc43)noc1-2	-5%	1	40µM*	2%	12%
CCN1C(=O)[C@@H]2Cc3c([nH]c4ccccc34)C(c3cc(OC)c(OC)c(OC)c3)N2C1=S (some centres not stated)	4%	94*	3%	-13%	-39%
CC(NC(=O)c1cc(COc2c(F)cccc2F)on1)c1cnn(-c2ccccc2)c1 (configuration not stated)	-2%	-5	-1%	6%	7.1µM*
N[C@@H](Cc1ccc(O)cc1)C(=O)NO	.	.	.	.	0%
c1ccc2[nH]c(CCCc3nc4ccccc4[nH]3)nc2c1	-3%[15.4 µM]	-1	0%	4%	26%
O=C(c1ccccc1)c1ccc2c(c1)OCCOCCOCCO2	14%	1	4%	4%	40%
Fc1cccc(/C=N/Nc2ccccn2)c1	-20%[15.4 µM]	-3	-4%	8%	7.9µM*
COCCCNC(=O)c1cc2cc3cc(OC)ccc3nc2o1	10%	2	-16%	5%	19%
O=C1c2ccccc2NC(c2ccccc2)N1c1ccc(O)cc1 (configuration not stated)	8%	-1	-9%	-3%	24%
CCCCN(C)C(=O)c1cc2cc3ccc(OC)cc3nc2o1	-3%	-4	-6%	-7%	4.5µM*
O=C(Cn1cnc2c(nnn2-c2ccccc2)c1=O)NCC1CCCO1 (configuration not stated)	?	-1	5%	-3%	20%
CCN(CC)C(=O)Cn1cc(S(=O)(=O)CC(=O)Nc2ccc3c(c2)OCCO3)c2ccccc21	-14%	1	-11%	-4%	11µM*
COc1cc2nc(N3CCCCC3)nc(NC(C)C)c2cc1OC	.	.	.	.	6%
O=C(Nc1ccc(Cl)cn1)c1cc2c(s1)-c1ccccc1OC2	?	0	3%	-9%	5.6µM*
O=C(Nc1cc(C(=O)N2CCCC2)ccc1N1CCCC1)c1ccccc1F	?	1	6.3µM*	8%	-4%
O=C(CCCSc1ccc(Cl)cc1)Nc1cc(S(=O)(=O)N2CCOCC2)ccc1O	-28%	0	32µM*	-4%	0%
O=C1COc2ccc(OCc3ccc(F)cc3)cc21	-18%	-3	4%	8%	2.8µM*
